Data on 70 molecules can be found in ChEMBL document CHEMBL4513216, “Probing the Open Global Health Chemical Diversity Library for Multistage-Active Starting Points for Next-Generation Antimalarials” (ACS Infect Dis, 2020).

About 8,600 (12%) of roughly 69,000 compounds showed an effect of 50% or more. The sample as a whole holds a higher share of strong results than the screen did.

This assay relates to Plasmodium berghei. Kind of assay: Screen against P. berghei liver stage (PbLuc), transformed with Luciferase, at 10uM. Conditions: tested at 10 uM. Format: functional, HepG2.
`c1cc2c(cc1CN1CC[C@H]3[C@H]1CCN3CC1CC1)OCO2`: the INHIBITION stood at 6.27%.

On to `CO[C@H]1CN(Cc2cccc(C#N)c2)[C@@H]2COC[C@H]12`, for which the INHIBITION is given as 34.1%.

As to `COc1cc2c(c(OC)c1OC)CCN(CCn1cncn1)CC2`, the INHIBITION amounted to 52.6%.

As to `Cc1nc(-c2ccnc(N3CCNCC3)n2)no1`, the INHIBITION is -17%.

Consider `Cc1cccn2cc(CC(=O)N(CCN(C)C)CC3CCCO3)nc12` (stereo not given), for which the INHIBITION turned out to be 58.5%.

Regarding `Cc1c(C(C)NC(=O)N2CCN(C3CCCC3)CC2)cnn1C` (stereo not given), the INHIBITION is on record as 70.9%.

As for `O=C(NCc1cnc2n1CCN(CC1CCOCC1)C2)c1ccno1`, the INHIBITION was determined as 50.3%.

Consider `O=C(NCCNS(=O)(=O)C1CCCCC1)c1ccccc1`, for which the INHIBITION is 15.4%.

`Cc1noc(C)c1CN(C)C(=O)NC1CCOCC1`: the INHIBITION is listed as 22.95%.

In the case of `Cc1noc(-c2ccnc(N3CCN(C4CCOCC4)CC3)c2)n1`, the INHIBITION came to 10.7%.

Turning to `Cc1nc(C2CCCN(C(=O)c3sc(C)nc3C)C2)no1` (stereo not given), the INHIBITION was 43.4%.

In the case of `CNc1cncc(C2CCCN2C(=O)CCn2ccnc2C(C)C)n1` (stereo not given), the INHIBITION is 21.685%.

In the case of `CN(C)C(=O)c1cccc(CNc2ccc(C#N)cn2)c1`, the INHIBITION was determined as 73.8%.

Turning to `Cc1csc(N2CCCN(C(=O)c3occc3C)CC2)n1`, the INHIBITION turned out to be 46.2%.

Consider `NC(=O)C1CCN(C(=O)c2ccn(-c3ccc(F)cc3)n2)CC1`, for which the INHIBITION is on record as -66.9%.

Turning to `Cn1cc(-c2cc(C(=O)N3CCOCC3)c3ccc(F)cc3n2)cn1`, the INHIBITION is -27.5%.

For `Cc1ccc(C(=O)NS(=O)(=O)Cc2ccon2)c(C)c1`, the INHIBITION is reported as 12.8%.

Consider `CNc1nc(C(=O)N2CCC3(CCCN(CC4CC4)C3=O)C2)cs1` (stereo not given), for which the INHIBITION is listed as 21.2%.

In the case of `O=C(c1ccc(S(=O)(=O)NCc2ccon2)cc1)N1CCCCCC1`, the INHIBITION is -6.21%.

As for `CSCc1cc(F)ccc1CNCc1cccc(O)c1`, the INHIBITION is listed as 5.15%.

With `Cn1cc(N2CCC3(CCCN(Cc4ccc(F)cc4)C3)C2=O)cn1` (stereo not given), the INHIBITION is on record as 67.2%.

For `CCc1cnc2c(c1Nc1ccccc1OC)c(=O)n(C)c(=O)n2C`, the INHIBITION came to 15.4%.

Turning to `CCCC(=O)N(C)c1cc(C#N)c2ccccc2n1`, the INHIBITION is on record as -31.7%.

Turning to `CC1=NC2(CCN(CC(C)c3ccccc3)CC2)C(=O)N1` (stereo not given), the INHIBITION came out at 14%.

In the case of `CCOc1cc(=O)n2c(c1C(=O)OCc1ccc(C)cc1)CCCC2`, the INHIBITION is 32.2%.

With `CCC(C)c1noc(C2CCN(C(=O)Cn3nc(C)cc3C)CC2)n1` (stereo not given), the INHIBITION was 40.8%.

As to `COc1cccc(CCC(=O)Nc2c(C)nn(C)c2C)c1OC`, the INHIBITION came out at 31%.

For `CC(C)n1ccnc1CN1CCCN(C(=O)c2cnc[nH]2)CC1`, the INHIBITION is on record as 46.3%.

With `CSc1nc2cc(C)n(CC(=O)NC(C)C)c2c(=O)n1CC(C)C`, the INHIBITION worked out at 43.9%.

For the molecule `CC(C)CN1C(=O)C2(CCN(Cc3nccs3)C2)c2ccccc21` (stereo not given), the INHIBITION is on record as 81.8%.

Turning to `CC(=O)Nc1ccc(S(=O)(=O)NC(=O)CCC2CCCO2)cc1` (stereo not given), the INHIBITION is listed as 57.2%.

Regarding `COc1ccccc1N1CCC(NCc2c(C)noc2C)C1` (stereo not given), the INHIBITION is 1.94%.

As to `N#CCCCOc1cccnc1NC(=O)CCC1CCCC1`, the INHIBITION is recorded as -12.1%.

`CN(C)C(=O)C1OC2(CCN(c3ncc(F)cn3)CC2)c2ccccc21` (stereo not given): the INHIBITION is recorded as 49.3%.

With `Cc1ccc(CN2CCC3(CC2)CN(c2cnn(C)c2)C(=O)CO3)o1`, the INHIBITION is -2.17%.

As to `CC1CCCCN1C(=O)c1ccn(COc2ccc(F)cc2)n1` (stereo not given), the INHIBITION worked out at -3.11%.

On to `Cc1nn(C(C)C)c(C)c1CN1CCN(C2CCCCC2)C(=O)C1`, for which the INHIBITION turned out to be 5.1%.

For `CC(=O)N1CCC2(CC1)CN(C(C)C)c1ccc(F)cc12`, the INHIBITION is 12.2%.

Regarding `O=C(C1CC1)N1CC2(CCNCC2)c2cc(F)ccc21`, the INHIBITION is -12.2%.

For `COCC(C)NC(=O)CN1CCC(C)CC1` (stereo not given), the INHIBITION is reported as 18.4%.

Consider `Cc1cc(C(=O)N2CCc3nnc(N(C)C)cc3C2)c(C)n1C1CC1`, for which the INHIBITION is listed as 19.4%.

Regarding `CSc1nc2ncc3c(=O)n(CCN4CCCCC4)ccc3n2n1`, the INHIBITION is 51%.

For the molecule `Cc1c(Br)cccc1C(=O)NCC1CCNCC1`, the INHIBITION is recorded as 39.7%.

On to `CCc1ccc(C(=O)N2CCCCC2Cn2cccn2)o1` (stereo not given), for which the INHIBITION turned out to be -2.35%.

For the molecule `O=C(NCc1ccco1)[C@H]1C[C@@H]2CCN(c3nncs3)C[C@H]2O1`, the INHIBITION is recorded as 13.5%.

Regarding `CCOc1ccc(Cl)c(C(=O)N2CCCC(c3ccn[nH]3)C2)n1` (stereo not given), the INHIBITION is -10.1%.

Regarding `CC[C@@H](CO)NC(=O)c1coc(COc2ccc3sc(C)nc3c2)n1`, the INHIBITION is listed as 41.5%.

As for `Cc1cc(C)c(-n2cc(CCO)cn2)cc1C`, the INHIBITION is reported as -50.3%.

Take `COc1cccc(CN(C)C(=O)CCC(=O)c2ccc(Cl)cc2)c1OC`: the INHIBITION was 40.1%.

Take `CN(CCC(F)(F)F)C(=O)C1CSCN1C(=O)C(C)(C)C` (stereo not given): the INHIBITION amounted to 31.2%.

With `COc1ccccc1NC(=O)NC1(c2noc(CN(C)C)n2)CCCC1`, the INHIBITION is 48.1%.

In the case of `O=C(NCc1ccccn1)[C@@H]1COC[C@H]2CN(C3CCOCC3)C[C@H]21`, the INHIBITION is 29.6%.

For the molecule `O=C(Cc1ccccn1)N1CCN(C(=O)CC2CCCC2)CC1`, the INHIBITION is 3.73%.

With `CCN1CCCC(C)(C(=O)NCc2nncn2CCc2ccccc2)C1` (stereo not given), the INHIBITION turned out to be 57%.

For the molecule `Cc1cc(CN2CCN(C(=O)NCc3cccs3)CC2)no1`, the INHIBITION was -43.5%.

With `O=S(=O)(NC1CCC12CCN(CC1CC1)CC2)c1ccccc1` (stereo not given), the INHIBITION is on record as 26%.

With `Cc1nn(-c2ncccn2)c2c1C(c1cnn(C)c1)SCC(=O)N2` (stereo not given), the INHIBITION is given as 61%.

For the molecule `CNC(=O)NC(=O)C(C)N1CCCc2cc(OC)ccc2C1` (stereo not given), the INHIBITION came to -25.1%.

Regarding `Cc1cccc(CNC(C)c2ccc(OCC(=O)NC3CC3)cc2)c1` (stereo not given), the INHIBITION is 15.3%.

As to `CCc1ccccc1OCCN1C[C@@H](NS(C)(=O)=O)[C@H](C(C)C)C1`, the INHIBITION is listed as 57.3%.

`Cc1ccc(CN2C[C@@H]3CCCO[C@@H]3[C@H](NC(=O)CC3CC3)C2)s1`: the INHIBITION was determined as 49.3%.

Turning to `CN(C)S(=O)(=O)c1ccc(CNc2ccc(Cl)cn2)cc1`, the INHIBITION worked out at 79.8%.

As for `O=C([C@H]1CCCO1)N1CCN(CCn2cccn2)c2ncccc2C1`, the INHIBITION was 30.3%.

In the case of `O=C(NCC1CC1)[C@H]1C[C@H]2OCC[C@H]2N(Cc2ccoc2)C1`, the INHIBITION is 35.3%.

As to `CN1CCN([C@@H]2CN(C(=O)CCOc3ccccc3)C[C@H]2O)CC1`, the INHIBITION is 6.08%.

For the molecule `O=C(Nc1ccc(F)cc1)C1CSCN1` (stereo not given), the INHIBITION was found to be 3.38%.

Regarding `O=C(CC1CC1)N[C@@H]1CN(Cc2ccncc2)C[C@@H]2CCCO[C@@H]21`, the INHIBITION is given as 33.4%.

Regarding `COCc1ncn2c1CN(C(=O)Nc1ccccc1)CC2`, the INHIBITION is -22.1%.

With `Cc1noc(C(C)C)c1C(=O)NS(=O)(=O)c1ccc2c(c1)OCCCO2`, the INHIBITION is 7.9%.

On to `O=C(NCC1CCCO1)N1CCN(Cc2ccc3c(c2)CCO3)CC1` (stereo not given), for which the INHIBITION was -21.5%.
